# According to PubChem BioAssay (NCATS):
# Values joined by “and” are separate entries in the source; they are usually repeats but may differ in a detail not shown here. Equal values may be shown once. Results filed as inconclusive are left out. A number with no mark means an inactive call. Active and inactive are the calls of the source. The call rests on the fitted dose curve; in most records, active means well fitted curve in the direction sought with a large enough effect; inconclusive means small, poorly fitted or top-dose-only effect, or another doubt; inactive means no such curve, though single readings can be large; an effect the other way counts as inactive or inconclusive.
# Columns and labels:
# [1] = Viability qHTS for spleen associated tyrosine kinase inhibitor (SYKi) drug resistant MV4-11 cells (AID 1963824); further: nearly all actives have a fitted effect of over 35% in size
# How it was run: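 SYK-inhibitor-resistant MV4-11 AML cells were seeded at 500 per well onto compound and cultured 72 hours (37 °C, 5% CO2). CellTiter-Glo was then added, and after 10 min at room temperature, luminescence gave viability.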
# [2] = Quantitative highthroughput screen to assess conditional lethalithy of SEM cells grown in RPMI1640 with dialyzed fetal bovine serum (RPMI+ds) (AID 1963884); further: nearly all actives have a fitted effect of over 35% in size;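 on Viability: series mostly up to about 46 µM; 100% = DMSO control wells and 0% = empty wells without cells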
# How it was run: (§1)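 Each medium arm—HPLM with 10% dialyzed FBS, or RPMI1640 with 5 mM glucose and 10% untreated or dialyzed FBS—was screened against an 11-point, 3-fold compound titration for 48 h at 37 °C, with CellTiter-Glo luminescence as endpoint.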
# [3] = Cellular viability qHTS for adrenocortical cancer (ACC) cell line SW-13 (AID 1963989); conditions: SW-13 ACC cells viability, CellTiter-Glo, 48 h; activity (max response): hits give low values; further: nearly all actives have a fitted effect of over 65% in size;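 on activity (max response): cells grown in serum-free medium with ITS supplement; on the % scale 0 is the no-effect control and ±100 the full control effect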
# How it was run: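 IC50 and maximal-response values come from four-parameter logistic fits of titration data. SW-13 cells in serum-free medium received compounds (up to 46 uM final) for 48 h before CellTiter-Glo luminescence.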
# [4] = Cellular viability qHTS for adrenocortical cancer (ACC) cell line NCI-H295R (AID 1963990); further: nearly all actives have a fitted effect of over 60% in size
# How it was run: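 Adrenocortical carcinoma cells, suspended at 300 000 cells/mL in serum-free DMEM plus ITS, rested overnight before pin transfer of compound. After two days' incubation, ATP-dependent luminescence was recorded and curve-fitted.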
# [5] = Quantitative highthroughput screen to assess conditional lethalithy of P12 Ichikawa cells grown in Human Plasma-Like Medium with dialyzed fetal bovine serum (HPLM+ds) (AID 1963879); conditions: Potency: viability; further: nearly all actives have a fitted effect of over 35% in size; on Viability: series mostly up to about 46 µM
# How it was run: as §1
# [6] = Quantitative highthroughput screen to assess conditional lethalithy of P12 Ichikawa cells grown in RPMI1640 with dialyzed fetal bovine serum (RPMI+ds) (AID 1963880); conditions: Potency: P12-Ichikawa viability; further: nearly all actives have a fitted effect of over 35% in size;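 on Viability: 100% = DMSO wells and 0% = empty wells on each plate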
# How it was run: as §1
# [7] = Quantitative highthroughput screen to assess conditional lethalithy of P12 Ichikawa cells grown in RPMI1640 with untreated serum (RPMI+s) (AID 1963881); conditions: Potency: viability; further: nearly all actives have a fitted effect of over 35% in size;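 on Viability: series mostly up to about 46 µM; 100% = DMSO wells and 0% = empty wells without cells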
# How it was run: as §1
# [8] = Quantitative highthroughput screen to assess conditional lethalithy of SEM cells grown in Human Plasma-Like Medium with dialyzed fetal bovine serum (HPLM+ds) (AID 1963882); further: nearly all actives have a fitted effect of over 35% in size; on Viability: series mostly up to about 46 µM
# How it was run: as §1
# [9] = Quantitative highthroughput screen to assess conditional lethalithy of SEM cells grown in RPMI1640 with unreated serum (RPMI+s) (AID 1963883); further: nearly all actives have a fitted effect of over 35% in size;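 on Viability: 100% = DMSO wells and 0% = empty wells without cells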
# How it was run: as §1
# Potency means the concentration at half of the fitted maximal effect.
structure (smiles),measurement,setting,value
Cn1cncc1[C@@](N)(c1ccc(Cl)cc1)c1ccc2c(c1)c(-c1cccc(Cl)c1)cc(=O)n2C,Potency,[1],2.35 µM (active)
same,Potency,[2],3.72 µM (active)
same,activity (max response),[3],-19.2%
same,Potency,[4],inactive
CCc1c2c(nc3ccc(O)cc13)-c1cc3c(c(=O)n1C2)COC(=O)[C@]3(O)CC,Potency,[1],0.0083 µM (active)
same,Potency,[5],0.0053 µM (active)
same,Potency,[6],0.0042 µM (active)
same,Potency,[7],0.0053 µM (active)
same,Potency,[8],0.0148 µM (active)
same,Potency,[9],0.0083 µM (active)
same,Potency,[3],0.224 µM (active)
same,Potency,[4],1.26 µM (active)
O=C1c2c(O)ccc(O)c2C(=O)c2c(NCCNCCO)ccc(NCCNCCO)c21,Potency,[1],59.6 nM (active) and 20.9 nM (active)
same,Potency,[5],0.296 µM (active)
same,Potency,[6],0.332 µM (active)
same,Potency,[7],0.264 µM (active)
same,Potency,[8],0.332 µM (active)
same,Potency,[9],0.235 µM (active)
same,Potency,[2],0.332 µM (active)
same,Potency,[3],1.16 µM (active) and 2.51 µM (active)
OC[C@H]1OC(O)C[C@@H](O)[C@H]1O (some centres undefined),Potency,[1],inactive
same,Potency,[5],inactive
same,Potency,[6],inactive
same,Potency,[7],inactive
same,Potency,[8],inactive
same,Potency,[9],inactive
same,Potency,[2],inactive
same,activity (max response),[3],7.09%
same,Potency,[4],inactive
O=C(O)C[C@H]1CCc2c1[nH]c1ccc(OCc3ccc(C4CCCC4)c(C(F)(F)F)c3)cc21,Potency,[1],7.42 µM (active)
same,activity (max response),[3],5.55%
NCCCCNCCCN,Potency,[1],5.9 µM (active)
same,Potency,[6],23.5 µM (active)
same,Potency,[7],18.7 µM (active)
same,Potency,[8],11.8 µM (active)
same,Potency,[2],11.8 µM (active)
same,Potency,[4],inactive
Cc1cc(Nc2cc(NC(=O)c3c(Cl)cccc3Cl)ccn2)nc(N)n1,Potency,[1],0.164 µM (active)
same,Potency,[6],1.18 µM (active)
same,Potency,[2],1.05 µM (active)
same,Potency,[4],7.08 µM (active)
CCCCCCCCCCCC(CC1OC(=O)C1CCCCCC)OC(=O)C(CC(C)C)NC=O (centres undefined),Potency,[1],3.72 µM (active)
same,Potency,[5],20.9 µM (active)
same,Potency,[6],23.5 µM (active)
same,Potency,[7],20.9 µM (active)
same,Potency,[8],18.7 µM (active)
same,Potency,[9],5.9 µM (active)
same,Potency,[2],11.8 µM (active)
same,Potency,[4],inactive
COc1ccc2c(c1)CC[C@@H](CN(C)CC(=O)O)[C@H]2c1ccccc1,Potency,[1],inactive
same,Potency,[5],2.64 µM (active)
same,Potency,[7],2.64 µM (active)
same,Potency,[8],2.35 µM (active)
same,Potency,[9],2.64 µM (active)
same,activity (max response),[3],12.6%
same,Potency,[4],inactive
Cc1c(C(=O)NN2CCCCC2)nn(-c2ccc(Cl)cc2Cl)c1-c1ccc(Cl)cc1,Potency,[1],23.7 µM (active)
same,Potency,[6],3.32 µM (active)
same,Potency,[8],inactive
same,Potency,[2],inactive
same,Potency,[3],28.2 µM (active)
same,Potency,[4],20.6 µM (active) and 28.2 µM (active)
COc1ccc(S(=O)(=O)N2c3ccc(Cl)cc3[C@@](O)(c3ccccc3Cl)[C@H]2C(=O)N2CCC[C@@H]2C(N)=O)cc1OC,Potency,[1],16.8 µM (active)
same,activity (max response),[3],-24.3%
CCCCC(CC)COC(=O)c1ccccc1C(=O)O (centres undefined),Potency,[1],19.7 µM (active)
same,activity (max response),[3],6.28%
COc1cc(/C=C/C(=O)O[C@H]2CC[C@]34C[C@]35CC[C@]3(C)[C@@H]([C@H](C)CCC=C(C)C)CC[C@@]3(C)[C@@H]5CC[C@H]4C2(C)C)ccc1O,Potency,[1],16.4 µM (active)
same,Potency,[3],14.6 µM (active)
CCN(CC)CCOC(=O)C(Cc1cccc2ccccc12)CC1CCCO1 (centres undefined),Potency,[1],inactive
same,activity (max response),[3],-10.7%
CC1(COc2ccc3c(c2)ncn3-c2ccc3cccc(N4CCC(N)CC4)c3n2)COC1,Potency,[1],11.6 nM (active) and 10.5 nM (active)
same,Potency,[5],10.5 µM (active)
same,Potency,[9],0.0209 µM (active)
same,Potency,[3],25.1 µM (active)
same,Potency,[4],14.1 µM (active)
COc1cc2nccc(Oc3ccc(NC(=O)C4(C(=O)Nc5ccc(F)cc5)CC4)cc3)c2cc1OC,Potency,[1],0.0093 µM (active)
same,Potency,[7],20.9 µM (active)
same,Potency,[3],12.6 µM (active)
Cc1nc2c(-c3cnc(N)nc3)nc(N3CCOCC3)nc2n1C(C)C,Potency,[1],326 nM (active) and 468 nM (active)
same,Potency,[5],0.0029 µM (active)
same,Potency,[6],0.0234 µM (active)
same,Potency,[7],0.0186 µM (active)
same,Potency,[4],0.562 µM (active)
CCN(CC)C(=O)N1CCN(C)CC1,Potency,[1],inactive
same,activity (max response),[3],-0.284%
CC(C)C[C@@H]1NC(=O)[C@@H](C(C)C)NC(=O)[C@@H]2CCCN2C(=O)[C@@H](CC(=O)O)NC(=O)[C@@H](Cc2c[nH]c3ccccc23)NC1=O,Potency,[1],9.34 µM (active)
same,activity (max response),[3],-0.875%
Cc1ccc(N)cc1O,Potency,[1],9.69 µM (active)
same,activity (max response),[3],2.63%
Cc1c(C)c2c(c(C)c1OC(=O)CCC(=O)OCCO)CC[C@@](C)(CCC[C@H](C)CCC[C@H](C)CCCC(C)C)O2,Potency,[1],inactive
same,Potency,[3],18.4 µM (active)
COc1cc2c(cc1OC)[C@@H]1CC(=O)[C@@H](CC(C)C)CN1CC2,Potency,[1],inactive
same,activity (max response),[3],-4.64%
CN[C@@H]1[C@@H](O)[C@@H](O[C@@H]2[C@@H](O)[C@H](O[C@H]3O[C@H](CN)[C@@H](O)[C@H](O)[C@H]3O)[C@@H](N)C[C@H]2NC(=O)C(O)CN)OC[C@]1(C)O (some centres undefined),Potency,[1],inactive
same,activity (max response),[3],-3.06%
CCOC(=O)[C@H]1O[C@@H]1C(=O)N[C@@H](CC(C)C)C(=O)NCCC(C)C,Potency,[1],5.9 µM (active)
same,activity (max response),[3],-2.38%
CN(C)CCN1C(=O)c2cccc3cc(NC(N)=O)cc(c23)C1=O,Potency,[1],4.17 µM (active)
same,Potency,[3],17.8 µM (active)
